This is an account of results in PubChem BioAssay (NCATS).

Several values for one entry are separate records, joined by “and”; a condition that tells them apart may be missing. Equal entries are not always repeated. Records with an inconclusive call do not appear. The source holds several records for some structures; these can differ, active in one and inactive in another. Activity calls are given as the source filed them. Unless noted, calls come from the whole dose curve; as a rule, active = well fitted curve in the direction sought with a large enough effect; inconclusive = small, poorly fitted or top-dose-only effect, or another doubt; inactive = no such curve, though single readings can be large; an effect the other way counts as inactive or inconclusive.

For assay [1], the target named is Protein phosphatase 1D (Homo sapiens) (UniProt O15297). The assay is described as follows: RapidFire Mass Spectrometry qHTS Assay for Modulators of WT P53-Induced Phosphatase 1 (WIP1) (AID 1347424).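 Note: series mostly up to about 63 µM; plate controls were DMSO wells for no effect and GSK830371 inhibitor control at 10 µM for full effect.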 Put shortly: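 RapidFire MS readout of dephosphorylated VEPPL-S-QETFS product, with 1 uM isotope-labelled peptide standard. Reaction: 10 nM WIP1, 2 uM phosphopeptide substrate, 5 min, room temperature, after 1 h compound preincubation; stopped with 0.5% formic acid.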
(Quantitative high-throughput screening tests each substance at several concentrations.)

Assay [2] in a line: Validation qHTS assay for inhibitors of Activation Induced Cytidine Deaminase (AID): UDG Counterscreen signal (AID 1347427). Note: 0% is about no effect. Put shortly: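 Fluorescence at 560 nm excitation, 665 nm emission reports UDG signal after 250 mM NaOH (2x) addition and 30 min. Enzymes (AID 1 uM, UDG 2 U/mL, at 4/3x) preincubated 10 min with compound, then 4 h with 4x 250 nM DJC20/DJC23 substrate at room temperature.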

Assay [3] is described as follows: Primary qHTS for inhibitors of La Crosse Virus (LACV) - induced cell death in SH-SY5Y cells (AID 1508616).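 Note: top concentration of the series differs between compounds; 0% = infected DMSO wells and 100% = uninfected DMSO wells; higher means more rescue of cells from virus-induced death.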 The gist of the method: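 Screening measures cell viability in LACV-infected SH-SY5Y cultures. Compound was added before virus (0.01 MOI), and ATP was detected by luminescence 6 days later.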
Assay [4] concerns the target Calcium and integrin-binding protein 1 (Homo sapiens) (UniProt Q99828). The assay is described as follows: Validation qHTS for Identification of Calcium Integrin Binding protein 1 (CIB1) Competitor (AID 1508618). Note: % is set by controls: 0 for no effect and ±100 for the full control effect. Put shortly:
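Displacement of FITC-alphaIIb peptide (100 nM) from CIB1-GST (1 uM) is monitored by polarization in quantitative HTS format; buffer carries 5 mM CaCl2 and 125 mM NaCl at pH 7.4, incubations are at room temperature.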

Assay [5] has the same target. The assay is described as follows: Primary qHTS for Identification of Calcium Integrin Binding Protein 1 (CIB1) Competitor (AID 1508620). Note: top concentration of the series differs between compounds; % is set by controls: 0 for no effect and ±100 for the full control effect. The gist of the method: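 Fluorescence polarization competition: GST-tagged CIB1 (1 uM final) preincubated with compound 15 min at room temperature, then FITC-labelled alphaIIb peptide (100 nM final) added. After 15 min at room temperature, polarization read at Ex 480/Em 540.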

Assay [6] can be described thus: Primary qHTS for small molecule stabilizers of the endoplasmic reticulum resident proteome: Secreted ER Calcium Modulated Protein (SERCaMP) assay (AID 1508630). Note: % is set by controls: 0 for no effect and ±100 for the full control effect. Put shortly:
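The SH-SY5Y reporter protocol was run at 3 concentrations up to 38.3 uM (primary) or 11 concentrations (follow-up): 16 h compound, 100 nM thapsigargin for 4 h, then extracellular luciferase luminescence.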

A short description of assay [7]: A High-Content qHTS Against Drug Library for the Identification of Small Molecules that Inhibit DYT1 Early Onset Primary Dystonia-Associated Cell Pathology (AID 1645839; calls by dose curve; note: series mostly up to about 46 µM). Put shortly:
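Cells were seeded and left for 24 h, then dosed with compound alongside tetracycline induction of mutant EGFP-TorsinA. They were incubated for 48 h, fixed in 4% paraformaldehyde, permeabilized and imaged for mislocalization (%pathology) and cell count.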

Assay [8] has as its target Cytochrome P450 2D6 (Homo sapiens) (UniProt P10635). The assay is described as follows: Cytochrome P450 family 2 subfamily D member 6 (CYP2D6) small molecule antagonists: luciferase biochemical (cell-free) qHTS assay (AID 1645840; active = well fitted curve in the direction sought with a large enough effect in the repeat runs; an effect the other way counts as inactive or inconclusive; note: nearly all actives have a fitted effect of over 55% in size; note: potency is the fitted concentration of half-maximal effect). Put shortly: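 P450-Glo CYP2D6 system: proluciferin substrate converted by enzyme to luciferin, read by luminescence proportional to activity. Enzyme-substrate mix with compound 10 min at room temperature, then NADPH regeneration 1 h before detection reagent.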

Assay [9] has as its target Cytochrome P450 2C9 (Homo sapiens) (UniProt P11712). The assay is described as follows: Cytochrome P450 family 2 subfamily C member 9 (CYP2C9) small molecule antagonists: luciferase biochemical (cell-free) qHTS assay (AID 1645842; active = well fitted curve in the direction sought with a large enough effect in the repeat runs; an effect the other way counts as inactive or inconclusive; note: nearly all actives have a fitted effect of over 55% in size; note: potency is the fitted concentration of half-maximal effect). Put shortly: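 P450-Glo CYP2C9 system: proluciferin substrate with enzyme in mix containing 0.4% BSA, 10 min at room temperature, then NADPH regeneration solution added and incubated 1 h at 37C. Detection reagent stopped reaction; luminescence read after 20 min as RLU.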

Assay [10] concerns the target Papain (Carica papaya) (UniProt P00784). The assay is described as follows: Primary qHTS assay for inhibitors of the protease papain (AID 1645873).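 Note: papain turnover of Z-FR-AMC read as the AMC fluorescence gain over 10 min; series mostly up to about 50 µM; % is set by controls: 0 for no effect and ±100 for the full control effect.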
The nature of assay [11]: Primary qHTS for inhibitors of nuclear receptor binding SET domain protein 2 (NSD2) in an isogenic RCH-ACV NSD2 p.E1099K mutant (9B) (AID 1645876). Note: nearly all actives have a fitted effect of over 70% in size. Note: potency is the fitted concentration of half-maximal effect.
A short description of assay [12]: Primary qHTS for inhibitors of nuclear receptor binding SET domain protein 2 (NSD2) in an RCH-ACV wild type WT cells (2C) (AID 1645877). Note: nearly all actives have a fitted effect of over 70% in size. Note: potency is the fitted concentration of half-maximal effect.
The target of assay [13] is Protein phosphatase 1D (Homo sapiens) (UniProt O15297). The assay is described as follows: Rhodamine-PBP qHTS Assay for Modulators of WT P53-Induced Phosphatase 1 (WIP1) (AID 1347425). Note: % of control where 0% means no effect. Put shortly:
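5 nM WIP1 + 10 uM Rh-PBP, 50 mM Tris pH 7.5, 30 mM MgCl2, 1 mM TCEP, 0.1 mM EGTA, BSA; cpds pinned, 1 hr RT; + 10 uM phosphopeptide; fluorescence 1-min reads x 11 min; delta = f1 - f0.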

Assay [14] addresses Rap guanine nucleotide exchange factor 3 (Homo sapiens) (UniProt O95398). The assay is described as follows: Confirmatory qHTS for antagonist of cAMP-regulated guanine nucleotide exchange factor 3 (EPAC1) (AID 1645880).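 Note: plate controls were DMSO only for no effect and full effect of the ATA control for full effect; nearly all actives have a fitted effect of over 55% in size.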 The gist of the method:
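Released BODIPY-GDP fluoresces less than Rap1-bound BODIPY-GDP; the signal is followed at 480/540 nm at 5-min intervals over 30 min, after 5 min at room temperature. Reactions contain 100 nM EPAC1, 250 nM RAP1B-BODIPY-GDP and 50 uM GDP; results are normalized to ATA and DMSO.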

Chain of Protein phosphatase 1D (Homo sapiens) (O15297 whole entry, looked up): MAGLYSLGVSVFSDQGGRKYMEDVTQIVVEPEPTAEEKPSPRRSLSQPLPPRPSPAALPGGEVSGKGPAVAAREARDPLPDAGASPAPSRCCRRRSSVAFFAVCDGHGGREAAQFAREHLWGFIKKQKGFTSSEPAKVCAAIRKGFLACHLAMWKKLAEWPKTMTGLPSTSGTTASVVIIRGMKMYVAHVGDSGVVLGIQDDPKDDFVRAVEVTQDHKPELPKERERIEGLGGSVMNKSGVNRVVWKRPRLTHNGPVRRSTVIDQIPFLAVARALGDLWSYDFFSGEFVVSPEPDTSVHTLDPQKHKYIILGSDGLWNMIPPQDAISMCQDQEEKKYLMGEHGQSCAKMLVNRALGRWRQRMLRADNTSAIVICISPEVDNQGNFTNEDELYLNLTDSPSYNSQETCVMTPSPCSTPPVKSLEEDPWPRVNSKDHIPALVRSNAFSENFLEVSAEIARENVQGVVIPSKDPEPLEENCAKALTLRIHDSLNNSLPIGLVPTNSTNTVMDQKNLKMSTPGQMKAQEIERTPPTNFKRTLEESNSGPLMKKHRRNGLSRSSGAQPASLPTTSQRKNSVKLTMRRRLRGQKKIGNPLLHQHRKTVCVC
Chain of Calcium and integrin-binding protein 1 (Homo sapiens) (Q99828 whole entry, looked up): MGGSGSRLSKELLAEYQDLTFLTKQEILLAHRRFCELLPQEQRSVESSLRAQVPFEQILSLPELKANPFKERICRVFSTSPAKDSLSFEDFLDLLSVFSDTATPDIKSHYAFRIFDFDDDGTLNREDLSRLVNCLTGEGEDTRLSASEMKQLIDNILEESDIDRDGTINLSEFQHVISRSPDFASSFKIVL
Chain of Cytochrome P450 2D6 (Homo sapiens) (P10635 whole entry, looked up): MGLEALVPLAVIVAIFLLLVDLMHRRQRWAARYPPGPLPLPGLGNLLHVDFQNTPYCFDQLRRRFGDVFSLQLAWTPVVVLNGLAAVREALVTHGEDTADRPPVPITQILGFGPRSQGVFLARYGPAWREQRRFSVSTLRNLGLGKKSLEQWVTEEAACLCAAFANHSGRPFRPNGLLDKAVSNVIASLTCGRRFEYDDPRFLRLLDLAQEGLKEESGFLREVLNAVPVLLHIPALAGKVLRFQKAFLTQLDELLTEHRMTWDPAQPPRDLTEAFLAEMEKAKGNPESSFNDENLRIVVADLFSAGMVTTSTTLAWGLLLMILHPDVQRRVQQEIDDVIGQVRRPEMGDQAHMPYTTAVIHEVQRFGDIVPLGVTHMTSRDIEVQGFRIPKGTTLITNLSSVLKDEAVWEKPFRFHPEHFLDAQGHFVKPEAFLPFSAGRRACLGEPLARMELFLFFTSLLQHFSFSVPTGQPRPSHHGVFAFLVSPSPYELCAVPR
Chain of Cytochrome P450 2C9 (Homo sapiens) (P11712 whole entry, looked up): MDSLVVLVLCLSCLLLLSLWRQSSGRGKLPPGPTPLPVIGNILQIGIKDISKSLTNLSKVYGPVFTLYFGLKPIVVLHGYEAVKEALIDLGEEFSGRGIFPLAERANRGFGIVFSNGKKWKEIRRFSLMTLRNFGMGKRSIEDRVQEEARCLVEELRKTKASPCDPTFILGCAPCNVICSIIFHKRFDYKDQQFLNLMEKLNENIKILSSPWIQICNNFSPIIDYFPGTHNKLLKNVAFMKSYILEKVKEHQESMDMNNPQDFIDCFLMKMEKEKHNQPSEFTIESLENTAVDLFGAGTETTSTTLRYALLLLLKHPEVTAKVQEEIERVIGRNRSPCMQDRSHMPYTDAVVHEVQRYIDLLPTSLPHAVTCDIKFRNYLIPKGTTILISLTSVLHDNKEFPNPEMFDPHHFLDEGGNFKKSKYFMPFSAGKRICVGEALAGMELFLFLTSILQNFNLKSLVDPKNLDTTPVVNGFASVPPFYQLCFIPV
Chain of Rap guanine nucleotide exchange factor 3 (Homo sapiens) (O95398 whole entry, looked up): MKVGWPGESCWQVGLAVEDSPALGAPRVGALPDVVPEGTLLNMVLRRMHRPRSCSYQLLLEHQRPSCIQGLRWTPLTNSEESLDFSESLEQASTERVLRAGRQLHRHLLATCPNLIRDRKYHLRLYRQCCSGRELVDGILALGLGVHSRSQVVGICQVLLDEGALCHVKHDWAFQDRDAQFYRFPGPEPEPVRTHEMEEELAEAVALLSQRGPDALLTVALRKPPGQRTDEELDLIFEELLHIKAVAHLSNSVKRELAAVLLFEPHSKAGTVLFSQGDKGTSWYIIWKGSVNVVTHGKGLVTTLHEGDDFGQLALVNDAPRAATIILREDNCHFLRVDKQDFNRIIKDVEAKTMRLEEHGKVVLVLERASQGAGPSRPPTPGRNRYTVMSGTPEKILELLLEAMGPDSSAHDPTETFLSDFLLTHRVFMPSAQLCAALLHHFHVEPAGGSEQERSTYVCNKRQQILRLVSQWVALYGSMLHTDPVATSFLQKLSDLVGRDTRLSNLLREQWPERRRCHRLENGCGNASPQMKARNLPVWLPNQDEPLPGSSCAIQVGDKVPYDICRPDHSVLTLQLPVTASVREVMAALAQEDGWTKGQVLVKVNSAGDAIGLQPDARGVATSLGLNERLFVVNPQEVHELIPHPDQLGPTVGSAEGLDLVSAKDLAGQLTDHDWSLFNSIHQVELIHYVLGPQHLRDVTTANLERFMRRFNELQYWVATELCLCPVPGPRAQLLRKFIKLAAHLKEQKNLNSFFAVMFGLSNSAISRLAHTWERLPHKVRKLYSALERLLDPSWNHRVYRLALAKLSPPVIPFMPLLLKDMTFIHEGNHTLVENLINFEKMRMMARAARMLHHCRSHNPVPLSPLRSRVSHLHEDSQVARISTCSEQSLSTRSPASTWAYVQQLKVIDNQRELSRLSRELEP
Chain of Papain (Carica papaya) (P00784 whole entry, looked up, the tested form may be a part): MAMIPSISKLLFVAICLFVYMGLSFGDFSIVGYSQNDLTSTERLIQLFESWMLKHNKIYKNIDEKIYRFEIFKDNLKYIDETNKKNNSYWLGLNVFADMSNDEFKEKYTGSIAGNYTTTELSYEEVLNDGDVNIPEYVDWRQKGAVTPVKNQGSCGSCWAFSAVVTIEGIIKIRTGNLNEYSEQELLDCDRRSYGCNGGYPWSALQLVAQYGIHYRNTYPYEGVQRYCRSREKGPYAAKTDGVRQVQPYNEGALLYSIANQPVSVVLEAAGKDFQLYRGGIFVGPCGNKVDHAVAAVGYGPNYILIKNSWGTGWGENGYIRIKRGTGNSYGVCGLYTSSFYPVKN

On to `CC1(C)NC(=O)N(c2ccc([N+](=O)[O-])c(C(F)(F)F)c2)C1=O`, for which the Potency result in assay [1], in [2], in assay [3], in assay [5], in [6] and in [7] was “inactive” each time. The Potency result in [8], in [10], in [11] and in [12] was “inactive” in each case. Also, in [4], the outcome was inactive. The Potency in [9] was 7.76 µM (active) and 6.01 µM (active).

For the compound `COC(=O)C1=C(C)NC(C)=C(C(=O)OC(C)C)C1c1cccc2nonc12` (stereo not drawn), the Potency entry in assay [1], in [3], in assay [5], in [6] and in assay [14] was “inactive” throughout. Moreover, the result in assay [13] was inactive.

On to `CCCCC(CC)COC(=O)C(C#N)=C(c1ccccc1)c1ccccc1` (stereo not drawn), for which the Potency entry in assay [1], in [3], in [5], in assay [6], in [7] and in assay [12] was “inactive” each time. The compound was called inactive in [13]. Also, the Potency in [8] is 1.23 µM (active) and 3.38 µM (active); in [9] it was 1.1 µM (active) and 3.01 µM (active); in assay [11] it was 21.1 µM (active) and inactive.

On to `N=C(N)c1ccc2cc(OC(=O)c3ccc(N=C(N)N)cc3)ccc2c1`, for which the Potency entry in assay [1], in [3], in assay [5], in assay [6], in assay [7] and in assay [8] was “inactive” in each case. In addition, the Potency result in assay [9], in [11] and in assay [12] was “inactive” each time. For the same compound, in assay [13], the compound was classed as inactive.

For the compound `COC(=O)N[C@H](C(=O)N[C@@H](Cc1ccccc1)[C@@H](O)CN(Cc1ccc(-c2ccccn2)cc1)NC(=O)[C@@H](NC(=O)OC)C(C)(C)C)C(C)(C)C`, the Potency result in [1], in [3], in [5], in assay [6] and in [7] was “inactive” each time.

In the case of `CN1C(C(=O)Nc2ccccn2)=C(O)c2sccc2S1(=O)=O`, the Potency entry in [1], in [3], in [5], in [6], in [7] and in [8] was “inactive” throughout. Moreover, the Potency result in assay [11] and in assay [12] was “inactive” each time. For the same compound, the compound was classed as inactive in assay [13]. In assay [9], the Potency was 12.3 µM (active).

Regarding `Cc1cccc(CN2CCN(C(c3ccccc3)c3ccc(Cl)cc3)CC2)c1` (stereo not drawn), the Potency entry in assay [1], in [3], in [5], in [6] and in assay [11] was “inactive” in each case. In [13], the outcome was inactive. For the same compound, the figures for the Potency in assay [8] and in assay [9] were 2.45 µM (active) and 11 µM (active), respectively.

Regarding `CC1Cc2ccccc2N1NC(=O)c1ccc(Cl)c(S(N)(=O)=O)c1` (stereo not drawn), the Potency entry in assay [1], in [3], in [5], in assay [6], in assay [8] and in assay [9] was “inactive” throughout. The Potency entry in assay [11] and in assay [12] was “inactive” throughout. For the same compound, the compound was called inactive in assay [13].

Consider `CCCOc1ccc2nc(NC(=O)OC)[nH]c2c1`, for which the Potency entry in assay [1], in assay [3], in assay [5], in assay [6], in assay [7] and in assay [8] was “inactive” throughout. Further, the Potency result in [9] is “inactive”. Besides, the compound was called inactive in assay [13]. Also, the Potency in assay [11] is 411 nM (active) and 417 nM (active); in assay [12], 366 nM (active) and 263 nM (active).

`CCN(CCO)CCCC(C)Nc1ccnc2cc(Cl)ccc12` (stereo not drawn): the results for the activity change, negative = inhibition in assay [1] and in assay [13] were -4.11% [at 6.17 µM] (inactive) and 13.1% [at 4.81 µM] (inactive), respectively. Also, the activity change in assay [3] is -0.436% [at 0.431 µM] (inactive). Further, the Potency entry in assay [5] and in assay [6] was “inactive” in each case. Further, the % pathology change, negative = correction in [7] was -8.74% [at 4.63 µM] (inactive). Further, the activity change, negative = viability loss in [11] is 1.42% [at 4.96 µM] (inactive) and 7.11% [at 4.96 µM] (inactive). In addition, in assay [12], the outcome is “inactive [at 4.96 µM]”.
